Bioassay records: PubChem, several laboratories
Compounds with a hit are over-represented: about 1.6% of the library has one in this group of screens.
eIF4E 4G PPI: blocks eIF4E binding to eIF4G. P63073+Q04637. TR-FRET eIF4E-eIF4GI(517-606) binding, 2 h. inhibition, % at 21.7 µM. 0.37% of 220,000 active. AID 782;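 active = inhibition above about 30%, limit read from the data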
eIF4H FP inh: inhibitors of RNA binding by human eIF4H | eIF4H fluorescence polarization binding assay | inhibition, % at 35 µM | 0.94% of 290,000 active;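 also: calls also rest on retests at 20 µM and on dose response follow-up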
PABP1 MLLE inh: inhibitors of microRNA-mediated deadenylation, human PABP1 MLLE binding | P11940 | GST-MLLE / FITC-PAM2 fluorescence polarization | inhibition, % at 20 µM | 0.36% of 360,000 active; in the data active = inhibition above about 35%, passing the limit was not always enough
PERK inh: blocks human PERK kinase; CHO PERK-DD fusion, SEAP luminescence translation reporter; inhibition, % at 5.6 µM; 0.17% of 220,000 active; AID 1416;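 active = inhibition above the mean inhibition of all tested compounds plus 3 SD, set separately per screening campaign, cut at about 2.9% in these data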;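 also: PERK kinase domain activated by AP20187 dimerizer at 100 nM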
PABP polyA inh: PABP-poly(A) binding inhibition; PABP-poly(A) RNA binding, fluorescence polarization; AID 2014; 1% of 290,000 active; inhibition, % at 35 µM;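 also: calls also rest on retests at 20 µM and on dose response follow-up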
Of the large screens only hits and unclear results are named; the others gave an inactive call; [ ] = another dose, or the depositor's remark. Unless noted, no rule for the calls is given here.

CCOC(=O)c1c(NC(=S)Nc2ccccc2)sc2c1CC(C)(C)SC2	none
Cc1ccsc1/C=C1/CN(C)Cc2c1nc1ccccc1c2C(=O)O	none
Cc1ccc(/C=N/NC(=O)Cn2cnc3ccccc32)cc1	eIF4H FP inh 89.1, PABP polyA inh 0.3
COCCNS(=O)(=O)c1ccc2c(c1)oc(=O)c1cc(S(=O)(=O)NCCOC)ccc12	PABP polyA inh 88 (no result: PABP1 MLLE inh)
CC(=O)OCCNC(=O)c1cc2ccccc2oc1=O	none
COc1ccc(OC)c(CNc2ccc3c(c2)CCC3)c1	none (no result: eIF4E 4G PPI, PERK inh)
C/C(=N\N1C(=O)CSC1=S)c1ccc(Br)cc1	none
Cc1ccc(S(=O)(=O)/N=C2/NC(=O)/C(=C\c3ccco3)S2)cc1	eIF4H FP inh 65.9, PABP polyA inh 54.4
Nn1nnc2ccccc21	none (no result: PERK inh)
Cc1ccc(CN2CCN(Cc3cc(=O)c4ccccc4[nH]3)CC2CCO)o1 (stereo not drawn)	eIF4H FP inh 58
COc1ccc(NC(=O)C2CC(=O)N/C(=N/N=C/c3ccco3)S2)cc1 (stereo not drawn)	none
CC1(C)CC(=O)C=C(Nc2ccc(F)cc2F)C1	none
Cc1c(C(=O)O)cccc1-c1ccc(/C=N/n2cnnc2)o1	eIF4H FP inh 53.0, PABP polyA inh 43.4 (no result: eIF4E 4G PPI, PERK inh)
Cc1ccccc1-c1n[nH]c(=S)n1/N=C/C=C/c1ccco1	eIF4H FP inh 82.1, PABP polyA inh 41.2
CC(C)CCCN1CCN=C1N(C)C	none (no result: eIF4E 4G PPI, PERK inh)
O=C(c1ccccc1F)N1CCCC(C(=O)N2CCc3ccccc3C2)C1 (stereo not drawn)	none
COC/C=C/C1=CC2=CC(=O)C(C)(OC(=O)C3CCCC3)C(=O)C2=CO1 (stereo not drawn)	eIF4H FP inh 62, PABP polyA inh 49 (no result: PERK inh)
Cc1nc2scc(-c3ccccc3)c2c(=O)n1N=C1C=CC(=O)C=C1	eIF4H FP inh 71.4, PABP polyA inh 20.5 (no result: PABP1 MLLE inh)
COc1ccc(C2=C(N)c3ccccc3C2=O)cc1	none
COc1ccc2[nH]c3c(C)c4ccncc4c(C)c3c2c1	eIF4E 4G PPI 33
CCN(CC)c1ccc(/C=N/NC(=O)c2cccc(S(=O)(=O)Nc3ccccc3OC)c2)cc1	eIF4H FP inh 52
NC(=O)C1=C[C@H](c2ccc(C(F)(F)F)cc2)C[C@H](OCc2ccc(CO)cc2)O1	eIF4H FP inh inconclusive, PABP polyA inh 5.6
COc1ccc(-c2[nH]ncc2CN2CCN(Cc3cccs3)CC2)c(F)c1	none
COc1ccc(-c2nc(CN3CCCCC3CCc3ccccn3)c(C)o2)cc1 (stereo not drawn)	none
O=[N+]([O-])c1cnn2cc(Br)cnc12	none
Cc1nc2ccccn2c1/C(O)=C1\C(=O)C(=O)N(CCN(C)C)C1c1ccco1 (stereo not drawn)	PABP1 MLLE inh 50.3
COC(=O)C1=C(C)NC(=O)/C1=C\c1cc(C)n(-c2ccccc2F)c1C	none
O=C(O)c1cc(Br)ccc1NN=C1CCCCC1	none
O=C(CCSc1ccc(Cl)cc1)c1ccco1	none (no result: eIF4E 4G PPI, PERK inh)
O=c1[nH]c2ccccc2nc1/C=C/c1ccc(F)cc1	PABP polyA inh 87.8
CCOC(=O)c1cccc(NC(=S)N2CCN(c3ncc4c(=O)c(C(=O)O)cn(CC)c4n3)CC2)c1	none
Cc1ccc(NC(=S)NNC(=S)NNc2ccccc2)cc1C	none (no result: eIF4E 4G PPI, eIF4H FP inh, PERK inh, PABP polyA inh)
COCc1cc(=O)[nH]c(SCCS(=O)(=O)c2ccc(Cl)cc2Cl)n1	PABP1 MLLE inh 38
CC(C)C1OC2c3cccc4cccc(c34)C2N1c1ccccc1 (stereo not drawn)	PABP1 MLLE inh 44
Cc1ccc(S(=O)(=O)NCC2CCC(C(=O)NCCCN3CCOCC3)CC2)cc1 (stereo not drawn)	none
Cc1nnc(SCC(=O)Nc2ccc3c(c2)OCO3)n(N)c1=O	eIF4H FP inh active, PABP polyA inh 81
CCC/C(=N/NC(=O)c1csc(C)c1C)c1ccc(Cl)s1	eIF4H FP inh active
CN1CCN(C(CNS(=O)(=O)c2ccc(Cl)cc2)c2cccnc2)CC1 (stereo not drawn)	none
O=C(NCc1ccc2c(c1)OCO2)c1ccc2c(c1)OCCO2	eIF4E 4G PPI 69
COc1ccc(OC)c(NC(=O)CSC2=NCCS2)c1	PABP1 MLLE inh 40
COc1ccc(S(=O)(=O)NCC2CCC(C(=O)NCC(OC)OC)CC2)cc1 (stereo not drawn)	PERK inh 3.2
O=C(Nc1ccc(-n2cnnn2)cc1)C(c1ccccc1)c1ccccc1	PABP polyA inh 62
Cc1ccc(-c2ccc(/C=C3/NC(=O)NC3=O)o2)cc1[N+](=O)[O-]	eIF4H FP inh inconclusive
CCOC(=O)CC(NS(=O)(=O)c1ccc(OC)c(OC)c1)c1cccc([N+](=O)[O-])c1 (stereo not drawn)	none
COc1ccc(C(=O)N/C(=C/c2ccco2)C(=O)N2CCCCCC2)cc1	PABP polyA inh 20 (no result: eIF4E 4G PPI, PERK inh)
CC(Oc1ccc(Cl)cc1Cl)C(=O)Nc1ccc(O)cc1 (stereo not drawn)	eIF4H FP inh 2.6
O=C(NC(=S)Nc1ccccc1)c1csnn1	PABP1 MLLE inh 37
O=C1/C(=C\c2ccco2)SC(=S)N1Cc1ccccc1	eIF4H FP inh 76, PABP polyA inh 38
Cc1onc(-c2ccccc2)c1C(=O)N/N=C/c1ccco1	none
COc1ccc(CNC(=O)COC(=O)c2ccc(OCc3c(C)noc3C)cc2)cc1OC	eIF4H FP inh 90
CN1C(=O)c2cccc(NCCCN3C(=O)c4ccccc4C3=O)c2C1=O	eIF4H FP inh 66, PABP polyA inh 94
CCC1(C)Cc2ccccc2/C(=C/C(=O)N2CCCCC2)N1 (stereo not drawn)	PABP polyA inh 66
Cc1ccc2nc3c(cc(S(=O)(=O)c4ccccc4)c(=N)n3Cc3ccco3)c(=O)n2c1	none
Oc1ccc(/C=N/NC(=S)Nc2cccnc2)c(O)c1O	eIF4E 4G PPI 57.6, eIF4H FP inh 87.0, PABP polyA inh 56.1
CCCCC(=O)NCc1ccc2c(c1)cc(C)n2C	none
Cc1cccc(C)c1NC(=O)CN1C(=O)S/C(=C\c2cccn2-c2cccc(C(=O)O)c2)C1=O	eIF4H FP inh 80, PABP polyA inh 36
Cc1ccccc1C1C(C#N)=C2N=C(N)c3c(sc4c3CCCCC4)N2C2=C1C(=O)CCC2 (stereo not drawn)	eIF4H FP inh 78, PABP polyA inh 54
N#Cc1c(NC(=O)c2ccc(Cn3cc(Br)cn3)o2)sc2c1CCCCC2	none
COC(=O)C(CCSC)NC(=O)Cn1ncc2c(=O)oc3ccccc3c21 (stereo not drawn)	none
O=C(Nc1cccc2ccccc12)c1nn(C23CC4CC(CC(C4)C2)C3)cc1[N+](=O)[O-]	none
O=C(COC(=O)c1nc(Cl)ccc1Cl)c1ccc(Cl)s1	none
CC(C(=O)Nc1ccc(C(=O)O)c(O)c1)N1C(=O)/C(=C\c2ccco2)SC1=S (stereo not drawn)	eIF4H FP inh 100, PABP polyA inh 87 (no result: eIF4E 4G PPI, PERK inh)
Cc1cccc(N2CCN(Cc3cnc(Cl)s3)CC2C)c1 (stereo not drawn)	none
